Experimental data from the supplement of paper PMC11732987, “Enantioselective OTUD7B fragment discovery through chemoproteomics screening and high-throughput optimisation” (Communications Chemistry, 2025).

Legend:
Test in all cases: log2 ratio of Biotin-Ahx-Ub-VS probe labelling (fragment/DMSO); higher = less target engagement (more negative = stronger competition), active = hit call of the paper (q ≤ 0.05, log2 ratio ≤ -1)
Conditions in all cases: compound concentration: 200 uM; treatment time: 3 h
[1] = biological target: T1, USP42 (UniProt Q9H9J4)
T1 sequence (whole entry): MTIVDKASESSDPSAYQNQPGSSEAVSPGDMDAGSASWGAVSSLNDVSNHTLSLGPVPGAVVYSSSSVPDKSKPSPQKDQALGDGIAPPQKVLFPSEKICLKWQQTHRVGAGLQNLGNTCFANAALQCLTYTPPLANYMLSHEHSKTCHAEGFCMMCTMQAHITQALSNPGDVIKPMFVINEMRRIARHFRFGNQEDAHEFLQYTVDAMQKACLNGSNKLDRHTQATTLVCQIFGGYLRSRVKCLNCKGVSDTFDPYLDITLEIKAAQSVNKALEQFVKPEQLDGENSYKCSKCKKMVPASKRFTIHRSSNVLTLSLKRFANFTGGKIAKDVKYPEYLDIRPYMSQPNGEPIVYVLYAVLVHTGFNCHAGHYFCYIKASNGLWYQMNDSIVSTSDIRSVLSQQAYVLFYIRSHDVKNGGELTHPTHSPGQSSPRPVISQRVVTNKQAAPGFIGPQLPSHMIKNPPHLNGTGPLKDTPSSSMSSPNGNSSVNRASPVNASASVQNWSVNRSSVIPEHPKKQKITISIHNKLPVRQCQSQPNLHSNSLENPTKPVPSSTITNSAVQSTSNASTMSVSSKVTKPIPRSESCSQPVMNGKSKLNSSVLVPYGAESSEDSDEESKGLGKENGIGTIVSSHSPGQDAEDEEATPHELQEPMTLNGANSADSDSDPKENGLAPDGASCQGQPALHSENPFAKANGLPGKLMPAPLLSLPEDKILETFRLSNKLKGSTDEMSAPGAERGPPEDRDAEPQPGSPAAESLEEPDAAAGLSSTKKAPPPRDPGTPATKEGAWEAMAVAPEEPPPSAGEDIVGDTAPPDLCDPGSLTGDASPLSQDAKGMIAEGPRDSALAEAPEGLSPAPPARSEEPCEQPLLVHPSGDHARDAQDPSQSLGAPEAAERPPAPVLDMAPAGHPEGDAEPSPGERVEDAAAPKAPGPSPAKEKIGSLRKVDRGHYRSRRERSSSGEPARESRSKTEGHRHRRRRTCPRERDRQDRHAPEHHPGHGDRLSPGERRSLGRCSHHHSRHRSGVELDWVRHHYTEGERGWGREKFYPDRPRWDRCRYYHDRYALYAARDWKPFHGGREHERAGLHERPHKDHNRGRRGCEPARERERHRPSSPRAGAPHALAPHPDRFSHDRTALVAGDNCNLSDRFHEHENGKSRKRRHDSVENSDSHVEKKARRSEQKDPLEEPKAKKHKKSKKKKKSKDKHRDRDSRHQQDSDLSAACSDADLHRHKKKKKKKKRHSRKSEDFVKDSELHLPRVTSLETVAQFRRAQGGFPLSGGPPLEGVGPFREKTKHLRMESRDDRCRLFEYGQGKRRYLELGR
In short: (§1)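 Fragment (200 µM) or vehicle was incubated for 3 h with triplicate HEK293T lysate samples of 495 µg, which were then treated with Biotin-Ahx-Ub-VS at 0.5 µM final for 1 h. Labelled DUBs were enriched on NeutrAvidin, digested with LysC and trypsin, and analysed by diaPASEF LC-MS/MS. Values are average log2 fragment/vehicle ratios from an unpaired t-test on global-median-normalised Spectronaut label-free quantities, using proteins with ≥2 unique peptides.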

[2] = biological target: USP46 (UniProt P62068)
In short: as §1

[3] = biological target: T2, USP47 (UniProt Q96K76)
T2 sequence (whole entry): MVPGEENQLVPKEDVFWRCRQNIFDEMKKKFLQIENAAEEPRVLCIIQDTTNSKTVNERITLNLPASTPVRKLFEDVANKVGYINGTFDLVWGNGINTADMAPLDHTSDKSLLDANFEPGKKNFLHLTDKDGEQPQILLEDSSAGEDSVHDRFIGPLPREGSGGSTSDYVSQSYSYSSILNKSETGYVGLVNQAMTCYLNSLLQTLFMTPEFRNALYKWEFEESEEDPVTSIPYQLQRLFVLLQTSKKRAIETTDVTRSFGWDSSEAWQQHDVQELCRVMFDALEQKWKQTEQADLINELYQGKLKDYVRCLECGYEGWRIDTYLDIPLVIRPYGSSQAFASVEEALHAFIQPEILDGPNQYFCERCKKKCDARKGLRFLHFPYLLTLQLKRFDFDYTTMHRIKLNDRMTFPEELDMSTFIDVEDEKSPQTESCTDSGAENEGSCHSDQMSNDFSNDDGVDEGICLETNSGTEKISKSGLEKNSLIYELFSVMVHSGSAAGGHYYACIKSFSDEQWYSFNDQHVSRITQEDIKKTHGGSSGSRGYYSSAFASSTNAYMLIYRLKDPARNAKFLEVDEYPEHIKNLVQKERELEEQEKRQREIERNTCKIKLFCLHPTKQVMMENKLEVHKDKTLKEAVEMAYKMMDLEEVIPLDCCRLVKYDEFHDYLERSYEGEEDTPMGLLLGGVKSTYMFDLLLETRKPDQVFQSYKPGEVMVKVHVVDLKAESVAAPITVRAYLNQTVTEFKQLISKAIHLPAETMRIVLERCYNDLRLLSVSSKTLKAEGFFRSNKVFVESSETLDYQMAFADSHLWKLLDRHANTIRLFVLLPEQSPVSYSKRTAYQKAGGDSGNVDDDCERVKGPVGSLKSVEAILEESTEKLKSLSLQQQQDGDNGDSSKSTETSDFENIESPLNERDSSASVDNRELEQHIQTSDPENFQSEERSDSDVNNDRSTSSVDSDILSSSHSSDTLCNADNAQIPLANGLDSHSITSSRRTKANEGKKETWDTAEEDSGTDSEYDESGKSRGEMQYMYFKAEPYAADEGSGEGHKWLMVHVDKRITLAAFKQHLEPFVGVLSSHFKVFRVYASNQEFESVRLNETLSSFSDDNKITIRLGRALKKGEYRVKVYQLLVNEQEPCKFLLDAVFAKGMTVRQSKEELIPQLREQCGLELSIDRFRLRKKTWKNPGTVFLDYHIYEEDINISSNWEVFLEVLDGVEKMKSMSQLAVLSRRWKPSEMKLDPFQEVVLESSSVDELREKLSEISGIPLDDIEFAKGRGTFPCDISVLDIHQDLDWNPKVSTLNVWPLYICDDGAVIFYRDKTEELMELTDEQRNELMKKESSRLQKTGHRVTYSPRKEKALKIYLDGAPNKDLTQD
In short: as §1

[4] = biological target: T3, USP48 (UniProt Q86UV5)
T3 sequence (whole entry): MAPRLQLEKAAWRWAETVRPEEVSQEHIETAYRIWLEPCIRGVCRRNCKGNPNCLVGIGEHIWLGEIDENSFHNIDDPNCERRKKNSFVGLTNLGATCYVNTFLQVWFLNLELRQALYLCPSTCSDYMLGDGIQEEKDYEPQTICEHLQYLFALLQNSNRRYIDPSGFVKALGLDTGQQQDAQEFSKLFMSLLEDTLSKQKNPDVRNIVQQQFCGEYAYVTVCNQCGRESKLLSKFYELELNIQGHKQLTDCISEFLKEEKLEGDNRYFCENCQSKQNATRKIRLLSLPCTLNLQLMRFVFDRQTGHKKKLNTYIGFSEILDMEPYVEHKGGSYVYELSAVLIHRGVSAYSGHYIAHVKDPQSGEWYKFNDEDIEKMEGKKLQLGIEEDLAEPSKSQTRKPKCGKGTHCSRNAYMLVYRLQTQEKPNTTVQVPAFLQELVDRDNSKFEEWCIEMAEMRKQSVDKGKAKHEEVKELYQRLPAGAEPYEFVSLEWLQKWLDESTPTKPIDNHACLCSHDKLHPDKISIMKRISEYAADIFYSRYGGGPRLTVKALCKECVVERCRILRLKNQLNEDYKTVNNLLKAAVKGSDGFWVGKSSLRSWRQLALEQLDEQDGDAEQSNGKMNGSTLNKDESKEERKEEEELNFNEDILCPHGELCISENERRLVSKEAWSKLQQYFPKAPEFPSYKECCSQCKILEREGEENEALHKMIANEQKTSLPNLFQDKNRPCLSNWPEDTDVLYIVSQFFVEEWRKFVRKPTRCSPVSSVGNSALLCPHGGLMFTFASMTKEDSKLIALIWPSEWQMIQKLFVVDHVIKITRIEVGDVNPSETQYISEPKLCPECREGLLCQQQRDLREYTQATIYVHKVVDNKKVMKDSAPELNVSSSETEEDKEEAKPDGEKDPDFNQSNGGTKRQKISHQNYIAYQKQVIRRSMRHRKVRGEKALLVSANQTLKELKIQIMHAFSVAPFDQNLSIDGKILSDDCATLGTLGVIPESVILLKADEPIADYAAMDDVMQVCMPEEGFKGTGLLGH
In short: as §1

[5] = biological target: T4, USP5 (UniProt P45974)
T4 sequence (whole entry): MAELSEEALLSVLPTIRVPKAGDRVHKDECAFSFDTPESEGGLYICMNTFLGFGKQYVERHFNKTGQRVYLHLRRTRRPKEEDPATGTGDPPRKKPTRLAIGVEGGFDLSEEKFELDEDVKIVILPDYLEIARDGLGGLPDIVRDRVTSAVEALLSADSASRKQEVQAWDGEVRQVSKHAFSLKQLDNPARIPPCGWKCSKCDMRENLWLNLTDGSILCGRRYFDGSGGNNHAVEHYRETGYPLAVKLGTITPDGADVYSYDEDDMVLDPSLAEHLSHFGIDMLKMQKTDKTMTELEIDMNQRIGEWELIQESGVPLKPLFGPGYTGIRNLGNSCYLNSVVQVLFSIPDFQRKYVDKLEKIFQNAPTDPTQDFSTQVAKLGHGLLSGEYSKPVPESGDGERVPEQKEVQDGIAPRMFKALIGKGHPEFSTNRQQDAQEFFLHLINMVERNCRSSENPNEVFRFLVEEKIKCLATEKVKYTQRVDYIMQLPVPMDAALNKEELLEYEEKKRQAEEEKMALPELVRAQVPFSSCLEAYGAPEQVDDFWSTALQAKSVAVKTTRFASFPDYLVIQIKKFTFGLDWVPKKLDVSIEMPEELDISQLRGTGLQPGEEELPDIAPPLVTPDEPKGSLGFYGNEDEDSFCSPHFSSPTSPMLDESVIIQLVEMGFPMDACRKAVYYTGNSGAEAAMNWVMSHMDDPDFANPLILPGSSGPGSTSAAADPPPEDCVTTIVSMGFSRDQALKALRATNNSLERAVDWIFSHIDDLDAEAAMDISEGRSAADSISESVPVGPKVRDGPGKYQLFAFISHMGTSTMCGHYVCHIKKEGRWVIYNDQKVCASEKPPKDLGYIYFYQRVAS
In short: as §1

[6] = biological target: USP54 (UniProt Q70EL1)
In short: as §1

[7] = biological target: USP7 (UniProt Q93009)
In short: as §1

[8] = biological target: T5, USP8 (UniProt P40818)
T5 sequence (whole entry): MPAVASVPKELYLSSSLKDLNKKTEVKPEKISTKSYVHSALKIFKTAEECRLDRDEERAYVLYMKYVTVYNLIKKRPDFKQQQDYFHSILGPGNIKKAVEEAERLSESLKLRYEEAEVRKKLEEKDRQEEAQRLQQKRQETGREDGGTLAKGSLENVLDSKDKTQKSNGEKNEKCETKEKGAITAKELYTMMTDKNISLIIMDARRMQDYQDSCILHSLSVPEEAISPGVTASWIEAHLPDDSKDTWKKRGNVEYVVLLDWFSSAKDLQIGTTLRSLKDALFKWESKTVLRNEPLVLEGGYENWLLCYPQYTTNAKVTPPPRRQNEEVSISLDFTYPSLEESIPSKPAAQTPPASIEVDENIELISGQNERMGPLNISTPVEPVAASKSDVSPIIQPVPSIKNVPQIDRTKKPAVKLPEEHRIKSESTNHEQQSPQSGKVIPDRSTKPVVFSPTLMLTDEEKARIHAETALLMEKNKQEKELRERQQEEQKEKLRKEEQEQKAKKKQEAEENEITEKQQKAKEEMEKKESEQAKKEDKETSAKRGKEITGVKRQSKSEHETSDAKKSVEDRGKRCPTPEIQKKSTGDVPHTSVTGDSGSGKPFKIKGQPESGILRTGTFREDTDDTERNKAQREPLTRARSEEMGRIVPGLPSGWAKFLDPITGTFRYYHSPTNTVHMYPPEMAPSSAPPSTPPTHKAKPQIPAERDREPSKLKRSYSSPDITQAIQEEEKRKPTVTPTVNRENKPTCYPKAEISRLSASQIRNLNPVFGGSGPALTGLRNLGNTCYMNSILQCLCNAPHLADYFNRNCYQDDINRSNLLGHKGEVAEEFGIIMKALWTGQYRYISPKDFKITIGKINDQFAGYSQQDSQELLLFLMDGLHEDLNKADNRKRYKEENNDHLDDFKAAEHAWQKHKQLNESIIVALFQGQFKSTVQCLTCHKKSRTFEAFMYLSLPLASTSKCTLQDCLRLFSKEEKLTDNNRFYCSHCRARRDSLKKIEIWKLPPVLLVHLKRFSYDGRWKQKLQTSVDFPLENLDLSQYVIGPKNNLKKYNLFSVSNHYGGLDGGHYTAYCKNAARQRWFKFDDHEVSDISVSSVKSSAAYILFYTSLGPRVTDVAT
In short: as §1

[9] = biological target: USP9X (UniProt Q93008)
In short: as §1

[10] = biological target: UniProt O00487
In short: as §1

Measured: log2 ratio of Biotin-Ahx-Ub-VS probe labelling

Chain of USP54 (Q70EL1 whole entry): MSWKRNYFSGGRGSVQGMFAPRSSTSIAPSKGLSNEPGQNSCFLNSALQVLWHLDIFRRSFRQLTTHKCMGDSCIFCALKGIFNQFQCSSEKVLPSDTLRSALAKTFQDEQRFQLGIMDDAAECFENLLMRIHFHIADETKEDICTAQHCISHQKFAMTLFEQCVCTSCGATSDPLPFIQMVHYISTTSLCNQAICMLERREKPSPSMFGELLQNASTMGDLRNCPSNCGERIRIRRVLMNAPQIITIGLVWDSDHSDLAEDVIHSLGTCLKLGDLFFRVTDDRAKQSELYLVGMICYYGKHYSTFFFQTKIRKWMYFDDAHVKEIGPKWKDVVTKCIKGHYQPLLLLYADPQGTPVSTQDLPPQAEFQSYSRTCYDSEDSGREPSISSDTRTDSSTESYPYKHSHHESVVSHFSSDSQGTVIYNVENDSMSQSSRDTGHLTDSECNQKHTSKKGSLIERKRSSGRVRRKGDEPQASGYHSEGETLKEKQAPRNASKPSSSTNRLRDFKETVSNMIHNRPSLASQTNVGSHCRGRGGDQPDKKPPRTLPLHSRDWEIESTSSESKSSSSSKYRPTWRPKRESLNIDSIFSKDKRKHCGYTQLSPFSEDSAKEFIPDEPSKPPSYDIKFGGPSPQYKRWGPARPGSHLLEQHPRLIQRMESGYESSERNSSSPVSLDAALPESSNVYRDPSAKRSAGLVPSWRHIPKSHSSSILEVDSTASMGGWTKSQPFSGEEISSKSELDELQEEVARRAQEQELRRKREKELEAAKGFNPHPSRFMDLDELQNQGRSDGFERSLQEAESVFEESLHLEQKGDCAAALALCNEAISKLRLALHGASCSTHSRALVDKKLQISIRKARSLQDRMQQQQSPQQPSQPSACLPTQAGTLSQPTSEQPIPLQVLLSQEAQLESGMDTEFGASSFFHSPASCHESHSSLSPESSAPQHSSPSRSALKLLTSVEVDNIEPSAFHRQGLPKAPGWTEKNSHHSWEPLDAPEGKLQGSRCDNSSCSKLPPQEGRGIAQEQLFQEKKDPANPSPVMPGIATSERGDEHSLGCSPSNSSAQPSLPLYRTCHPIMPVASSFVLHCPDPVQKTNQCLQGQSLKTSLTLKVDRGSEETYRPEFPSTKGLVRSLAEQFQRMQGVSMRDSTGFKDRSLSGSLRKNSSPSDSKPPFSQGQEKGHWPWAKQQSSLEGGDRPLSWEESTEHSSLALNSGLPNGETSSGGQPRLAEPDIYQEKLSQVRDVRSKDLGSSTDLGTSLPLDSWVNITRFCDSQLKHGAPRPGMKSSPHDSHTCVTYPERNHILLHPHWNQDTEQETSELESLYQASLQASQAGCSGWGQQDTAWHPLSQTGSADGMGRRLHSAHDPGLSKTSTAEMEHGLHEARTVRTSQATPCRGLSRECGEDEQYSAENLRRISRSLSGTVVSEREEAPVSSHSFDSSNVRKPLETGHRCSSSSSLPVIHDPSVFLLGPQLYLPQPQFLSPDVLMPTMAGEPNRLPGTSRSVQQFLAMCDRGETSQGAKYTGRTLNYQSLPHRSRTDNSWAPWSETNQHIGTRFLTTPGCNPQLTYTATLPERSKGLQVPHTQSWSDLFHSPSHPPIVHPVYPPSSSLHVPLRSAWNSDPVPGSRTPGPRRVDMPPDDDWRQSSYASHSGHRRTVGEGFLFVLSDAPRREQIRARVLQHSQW
Chain of USP7 (Q93009 whole entry, looked up): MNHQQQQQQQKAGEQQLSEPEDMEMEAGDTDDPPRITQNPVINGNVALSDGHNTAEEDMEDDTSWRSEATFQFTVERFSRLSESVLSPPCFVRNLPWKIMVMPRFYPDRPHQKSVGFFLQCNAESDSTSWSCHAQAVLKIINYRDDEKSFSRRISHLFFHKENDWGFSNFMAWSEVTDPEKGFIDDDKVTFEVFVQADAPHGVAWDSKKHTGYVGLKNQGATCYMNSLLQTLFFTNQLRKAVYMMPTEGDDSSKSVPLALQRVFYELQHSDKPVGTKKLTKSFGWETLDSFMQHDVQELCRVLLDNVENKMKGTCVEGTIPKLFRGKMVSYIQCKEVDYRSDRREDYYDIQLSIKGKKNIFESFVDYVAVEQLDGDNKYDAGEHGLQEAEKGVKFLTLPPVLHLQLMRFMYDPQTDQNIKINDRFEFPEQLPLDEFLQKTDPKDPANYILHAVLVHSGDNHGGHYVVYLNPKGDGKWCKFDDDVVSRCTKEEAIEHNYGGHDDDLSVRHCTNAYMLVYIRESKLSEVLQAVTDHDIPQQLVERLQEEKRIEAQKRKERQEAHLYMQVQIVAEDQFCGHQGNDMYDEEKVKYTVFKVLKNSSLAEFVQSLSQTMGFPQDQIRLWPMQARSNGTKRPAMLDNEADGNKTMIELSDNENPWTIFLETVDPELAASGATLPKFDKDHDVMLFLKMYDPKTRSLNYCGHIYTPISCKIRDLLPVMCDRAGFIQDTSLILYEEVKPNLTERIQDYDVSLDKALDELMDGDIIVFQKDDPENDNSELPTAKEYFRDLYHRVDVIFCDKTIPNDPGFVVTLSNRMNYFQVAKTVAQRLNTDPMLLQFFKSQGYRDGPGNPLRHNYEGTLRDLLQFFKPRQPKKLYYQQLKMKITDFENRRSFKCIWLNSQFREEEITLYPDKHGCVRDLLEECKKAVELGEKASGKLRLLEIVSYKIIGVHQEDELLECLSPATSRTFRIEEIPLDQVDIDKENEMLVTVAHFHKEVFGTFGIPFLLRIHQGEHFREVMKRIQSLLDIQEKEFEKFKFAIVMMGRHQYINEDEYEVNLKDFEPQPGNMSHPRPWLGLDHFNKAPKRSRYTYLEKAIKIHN
Chain of UniProt O00487 (O00487 whole entry): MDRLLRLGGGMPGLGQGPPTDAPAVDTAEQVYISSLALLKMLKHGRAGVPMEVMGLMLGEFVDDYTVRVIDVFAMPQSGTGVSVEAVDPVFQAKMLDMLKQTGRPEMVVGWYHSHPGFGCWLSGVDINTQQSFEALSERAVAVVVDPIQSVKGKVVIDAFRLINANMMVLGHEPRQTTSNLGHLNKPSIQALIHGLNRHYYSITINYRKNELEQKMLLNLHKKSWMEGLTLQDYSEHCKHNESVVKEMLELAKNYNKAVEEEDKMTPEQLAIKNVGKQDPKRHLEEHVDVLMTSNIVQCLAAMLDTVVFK
Chain of USP46 (P62068 whole entry): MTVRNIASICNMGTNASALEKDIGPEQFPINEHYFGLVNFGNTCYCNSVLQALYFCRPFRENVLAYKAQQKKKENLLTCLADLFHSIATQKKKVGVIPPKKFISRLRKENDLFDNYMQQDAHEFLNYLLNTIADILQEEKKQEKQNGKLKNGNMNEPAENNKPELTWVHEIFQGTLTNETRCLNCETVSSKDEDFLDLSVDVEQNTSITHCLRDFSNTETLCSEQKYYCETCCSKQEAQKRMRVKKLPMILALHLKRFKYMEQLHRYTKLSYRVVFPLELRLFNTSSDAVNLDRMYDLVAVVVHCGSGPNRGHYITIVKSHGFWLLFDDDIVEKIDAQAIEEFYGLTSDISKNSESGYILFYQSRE

O=C(CCl)N1CCC(O)(Cc2ccc(F)cc2)C1 (stereo not given)
inactive: [1] 0.0317 | [2] -0.0773 | [3] -0.574 | [4] -0.434 | [5] 0.465 | [6] -0.501 | [7] -0.133 | [8] -0.169 | [9] 0.0751 | [10] -0.0616
